Results: PubChem BioAssay

Assay: growth modulation of vineyard yeast isolate – strain RM11-1a, OD600, basal, 24 h, primary screen (AID 1177);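 further: cultures grown under basal conditions with no added stressor; test concentration not given here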
Conditions: S. cerevisiae RM11-1a growth, OD600, 24 h; higher = more signal, called active from +8 up or from −8 down

z-score, inactive:
C=CCN1C(=O)[C@]2(CC=C)N=C(c3ccc(OCCCO)cc3)O[C@@H]2c2ccccc21 0.506
CCCC=C(CCC)[C@@H](NP(=O)(c1ccccc1)c1ccccc1)c1ccc(C(F)(F)F)cc1 -0.359
CC(C)N1C(=O)[C@@]2(c3ccc([N+](=O)[O-])cc3)CC(=O)N(C3CCCCC3)[C@@H]2c2ccc(CO)cc21 -0.466
CON(C)C(=O)C=C1C[C@@H](c2cccc(Cl)c2)O[C@@H](c2cccc(Cl)c2)O1 1.21
[N-]=[N+]=NCc1ccccc1C[C@@]1(C(N)=O)N=C(c2ccc(OCCCO)cc2)O[C@@H]1c1ccccc1CN=[N+]=[N-] 0.835
O=C(O)[C@H]1C[C@H]2C(=O)N3CCC[C@H]3C(=O)N2[C@H]1c1cccc(OCCO)c1 0.43
C=C(CCCC)C(=O)CC[C@@H](OC(=O)c1ccccc1-c1ccccc1C(=O)O)c1cccc(OCCO)c1 0.134
[N-]=[N+]=NCc1ccccc1C[C@]1(C(=O)NCC(O)CO)N=C(c2ccc(OCCCO)cc2)O[C@H]1c1ccccc1CN=[N+]=[N-] (some centres not stated) 0.18
C=CCNC(=O)[C@@H]1[C@H]2C(=O)O[C@H](c3ccccc3)[C@H](c3ccccc3)N2[C@H](c2ccc(OCCO)cc2)[C@@]12C(=O)N(C(=O)OCCOC)c1ccc(C#CC3=CCCCC3)cc12 2.57
O=C1OCCC=C[C@H]2OC34C=CCN(c5ccc(Cl)cc5)C(=O)[C@H]3N(CCCCCO)C(=O)[C@@H]4C12 (some centres not stated) -0.429
COc1c(C)cc(-c2cc3c(c(-c4ccccc4)n2)[Si](C(C)C)(C(C)C)OC3)cc1C -0.741
CCCCN1CC=CC23O[C@@H]4/C=C\CCC(C)OC(=O)C4[C@H]2C(=O)N(CCCCCCO)[C@@H]3C1=O (some centres not stated) 0.432
